This is part of a sample that, as a whole, favours compounds with a hit. Of some 83,000 tested, about 20% had one in any assay.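 Treatment: one concentration, 48 hours, 96-well format. Scoring: percent growth, with anything below 10 considered active.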 A number with no mark means an inactive call. Calls of active or inactive are those of the source.

The record followed here is PubChem BioAssay (NCI).

Among the test systems are HCT-15 colon; HT29 colon; SNB-75 CNS; SNB-19 CNS; U251 CNS; PC-3 prostate; SK-MEL-5 melanoma; UACC-62 melanoma; LOX IMVI melanoma; SK-MEL-28 melanoma; SK-MEL-2 melanoma; EKVX NSCLC; SN12C renal; UO-31 renal; TK-10 renal; ACHN renal; CAKI-1 renal; A498 renal; CCRF-CEM leukemia; MOLT-4 leukemia.
Holding throughout (test): NCI-60 one-dose screen, 48 h (100 = growth as untreated, 0 = no growth, -100 = all killed)
Holding throughout (settings): 10 µM

As for `Oc1ccc(/C=N\Nc2ccccn2)c(O)c1`, the growth in the assay on HCT-15 colon is 32.7%; with HT29 colon it was 51.6%; with SNB-75 CNS, 9.86% (active); in the assay on SNB-19 CNS, 29.4%; in the assay on U251 CNS it was 26.5%; with PC-3 prostate it was 61.3%. Besides, the growth in the assay on SK-MEL-5 melanoma is 39.4%; in the assay with UACC-62 melanoma, 7.44% (active); in the assay on LOX IMVI melanoma, -6.3% (active); with SK-MEL-28 melanoma it was 64.5%; with SK-MEL-2 melanoma, 46.3%; with EKVX NSCLC, 33%. In addition, the growth in the assay with SN12C renal is 24.1%; in the assay on UO-31 renal it was -19.7% (active); in the assay with TK-10 renal, 61.6%; in the assay with ACHN renal it was 7.03% (active); in the assay with CAKI-1 renal, -15.3% (active); with A498 renal it was 70.7%. For the same molecule, the results for the growth in the assay on CCRF-CEM leukemia and with MOLT-4 leukemia were 8.18% (active) and 11.2%, respectively.

`CCOc1nc(-c2ccccc2)cc2c(O)c(C(=O)NC(C)C)[nH]c(=O)c12`: the growth is 99.7% with HCT-15 colon; 125% in the assay with HT29 colon; 103% with SNB-75 CNS; 96.9% with SNB-19 CNS; 99.8% in the assay with U251 CNS; 46.4% in the assay with PC-3 prostate. For the same molecule, the growth in the assay with SK-MEL-5 melanoma was 99.5%; with UACC-62 melanoma, 105%; in the assay on LOX IMVI melanoma, 97.6%; in the assay with SK-MEL-28 melanoma it was 89.7%; with SK-MEL-2 melanoma, 126%; in the assay with EKVX NSCLC it was 105%. Besides, the growth in the assay with SN12C renal is 114%; in the assay on UO-31 renal, 80.2%; in the assay with TK-10 renal it was 133%; with ACHN renal, 97.6%; in the assay with CAKI-1 renal, 94.2%; in the assay on CCRF-CEM leukemia, 58.2%. Moreover, in the assay with MOLT-4 leukemia, the growth was 99.1%.

As to `CCOc1nc(-c2ccccc2)cc2c(O)c(C(=O)N/N=C/c3ccc(OC)cc3)[nH]c(=O)c12`, the growth with HCT-15 colon was 110%; in the assay on HT29 colon, 108%; in the assay on SNB-75 CNS, 91.7%; with SNB-19 CNS it was 96.9%; with U251 CNS, 100%; in the assay with PC-3 prostate it was 88%. The growth in the assay on SK-MEL-5 melanoma is 53.5%; with UACC-62 melanoma, 104%; in the assay on LOX IMVI melanoma it was 114%; in the assay on SK-MEL-28 melanoma it was 114%; in the assay with SK-MEL-2 melanoma it was 98.5%; in the assay with EKVX NSCLC, 99.7%. For the same molecule, the growth with SN12C renal was 114%; in the assay with UO-31 renal, 66.8%; with TK-10 renal it was 120%; in the assay on ACHN renal it was 100%; in the assay with CAKI-1 renal, 92.5%; in the assay on A498 renal, 132%. Also, the values for the growth in the assay with CCRF-CEM leukemia and with MOLT-4 leukemia were 91.8% and 63%, respectively.

Regarding `C/C(=N\NC(N)=S)C(C)(C)O`, the growth with HCT-15 colon was 101%; with HT29 colon it was 61%; with SNB-75 CNS, 91.2%; with SNB-19 CNS, 106%; in the assay with U251 CNS, 88.1%; in the assay on PC-3 prostate, 90.1%. The growth with SK-MEL-5 melanoma is 101%; in the assay on UACC-62 melanoma it was 103%; in the assay with LOX IMVI melanoma, 95.1%; with SK-MEL-28 melanoma it was 98.5%; in the assay on SK-MEL-2 melanoma it was 98.5%; in the assay with EKVX NSCLC, 67.1%. Further, the growth with SN12C renal is 87.1%; in the assay on UO-31 renal, 68.9%; with TK-10 renal, 126%; in the assay with ACHN renal, 90.2%; in the assay with CAKI-1 renal, 89.6%; with A498 renal, 91.7%. Moreover, in the assay on MOLT-4 leukemia, the growth is 44.9%.

In the case of `O=[N+]([O-])c1ccc(S(=O)(=O)OCCCCOS(=O)(=O)c2ccc([N+](=O)[O-])cc2)cc1`, the growth with HCT-15 colon was 114%; with HT29 colon it was 107%; in the assay on SNB-75 CNS it was 92%; with SNB-19 CNS, 112%; in the assay on U251 CNS it was 104%; with PC-3 prostate, 98.4%. Besides, the growth with SK-MEL-5 melanoma is 100%; in the assay with UACC-62 melanoma it was 99.8%; in the assay with LOX IMVI melanoma it was 94.6%; in the assay on SK-MEL-28 melanoma it was 99.1%; in the assay with SK-MEL-2 melanoma, 115%; with EKVX NSCLC, 95.8%. The growth is 97% with SN12C renal; 90.1% with UO-31 renal; 113% with TK-10 renal; 110% with ACHN renal; 97.9% in the assay with CAKI-1 renal; 104% in the assay with A498 renal. In addition, the growth with MOLT-4 leukemia is 94.7%.

With `O=C(NNc1nc(N2CCCC2)nc(N2CCCC2)n1)c1ccccc1`, the growth was 108% with HCT-15 colon; 102% with HT29 colon; 88.7% with SNB-75 CNS; 99.6% in the assay with SNB-19 CNS; 98.5% in the assay with U251 CNS; 101% in the assay with PC-3 prostate. In addition, the growth in the assay on SK-MEL-5 melanoma was 110%; in the assay on UACC-62 melanoma, 99.3%; with LOX IMVI melanoma, 110%; in the assay with SK-MEL-28 melanoma, 106%; with SK-MEL-2 melanoma, 101%; in the assay on EKVX NSCLC it was 102%. Further, the growth in the assay with SN12C renal is 100%; in the assay on UO-31 renal, 81.7%; in the assay on TK-10 renal, 114%; in the assay with ACHN renal, 102%; with CAKI-1 renal, 116%; in the assay with A498 renal it was 102%. Also, the values for the growth with CCRF-CEM leukemia and in the assay with MOLT-4 leukemia were 103% and 68.4%, respectively.

Consider `CCOc1nc(-c2ccccc2)cc2c(O)c(C(=O)NCCCO)[nH]c(=O)c12`, for which the growth in the assay with HCT-15 colon was 102%; in the assay on HT29 colon it was 104%; with SNB-75 CNS, 88.6%; in the assay with SNB-19 CNS, 96.9%; in the assay on U251 CNS, 100%; in the assay with PC-3 prostate, 46.3%. In addition, the growth in the assay with SK-MEL-5 melanoma is 88.8%; in the assay with UACC-62 melanoma, 99.8%; in the assay on LOX IMVI melanoma it was 108%; with SK-MEL-28 melanoma, 102%; with SK-MEL-2 melanoma, 92.7%; with EKVX NSCLC it was 108%. The growth is 103% in the assay on SN12C renal; 79.6% with UO-31 renal; 91.6% in the assay on ACHN renal; 87.8% with CAKI-1 renal; 93.5% with A498 renal; 68% in the assay on CCRF-CEM leukemia. Besides, the growth in the assay on MOLT-4 leukemia is 97%.

Consider `COc1ccc(/C(=C/c2cc(OC)c(OC)cc2[N+](=O)[O-])C(=O)O)cc1`, for which the growth in the assay with HCT-15 colon was 107%; in the assay on HT29 colon it was 109%; in the assay on SNB-75 CNS it was 93.8%; with SNB-19 CNS, 106%; in the assay with U251 CNS, 107%; in the assay on PC-3 prostate it was 99.2%. In addition, the growth in the assay with SK-MEL-5 melanoma was 110%; in the assay on UACC-62 melanoma it was 106%; with LOX IMVI melanoma it was 97.1%; with SK-MEL-28 melanoma, 116%; in the assay with SK-MEL-2 melanoma it was 107%; with EKVX NSCLC, 105%. In addition, the growth in the assay on SN12C renal is 104%; in the assay on UO-31 renal, 83%; with TK-10 renal, 118%; in the assay with ACHN renal, 108%; in the assay with CAKI-1 renal, 96.1%; with CCRF-CEM leukemia, 98.6%. Moreover, the growth in the assay on MOLT-4 leukemia was 103%.
